One may read the AC50 as the midpoint of the concentration-response curve, whichever way the signal moves.

Values joined by “and” are separate entries in the source; they are usually repeats but may differ in a detail not shown here. Identical values can stand only once. Among all 16,000 compounds or so, about 5,800 (36%) were called active. Another 23% or so got no clear call; they are omitted. Calls follow the shape of the dose curve; as a rule, active = well fitted curve in the direction sought with a large enough effect; inconclusive = small, poorly fitted or top-dose-only effect, or effect the other way; inactive = no such curve, though single readings can be large or run the other way. The list shows a part of the results.
% is scaled to controls: 0 for no effect and ±100 for the full control effect.

The target of this assay is Cytochrome P450 2C19 (Homo sapiens) (UniProt P33261). As to the kind of experiment: Cytochrome panel assay with activity outcomes. The settings on record: recombinant CYP, pro-luciferin dealkylation, luminescence, p450-cyp2c19; series mostly up to 57.1 µM.
Chain of Cytochrome P450 2C19 (Homo sapiens) (P33261 whole entry, looked up): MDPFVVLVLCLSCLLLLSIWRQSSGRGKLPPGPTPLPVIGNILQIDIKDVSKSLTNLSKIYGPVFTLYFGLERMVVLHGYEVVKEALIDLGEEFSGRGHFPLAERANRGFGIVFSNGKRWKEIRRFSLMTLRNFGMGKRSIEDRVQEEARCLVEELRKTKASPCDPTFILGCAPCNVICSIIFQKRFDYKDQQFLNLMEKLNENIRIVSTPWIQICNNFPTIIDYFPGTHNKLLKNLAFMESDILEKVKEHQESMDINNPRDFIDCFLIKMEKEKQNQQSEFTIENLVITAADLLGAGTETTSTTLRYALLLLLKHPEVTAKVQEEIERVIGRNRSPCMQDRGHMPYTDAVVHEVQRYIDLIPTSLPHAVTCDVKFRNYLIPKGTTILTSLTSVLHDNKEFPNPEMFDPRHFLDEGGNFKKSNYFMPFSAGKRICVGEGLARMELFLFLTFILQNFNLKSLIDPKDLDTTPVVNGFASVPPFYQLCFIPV
`CCN(CC(=O)NCc1cccs1)S(=O)(=O)c1ccc(C(C)C)cc1`: the AC50 was 5.62 µM (active).
The same measure, in the same setting: then `CN(c1ccc(C(=O)NCc2ccccn2)cc1)S(C)(=O)=O`, with “inactive”; and `CC1=NN(c2ccccc2)C(=O)/C1=C\N1CC(C)OC(C)C1` (configuration not stated), with “inactive”; and `CCOC(=O)C1CCCN(C(=O)/C=C/c2cccc([N+](=O)[O-])c2)C1` (configuration not stated), with 14.1 µM (active).
On to `COc1ccc(CN2CN(c3ccc(Cl)cc3)C(=O)N(n3cnnc3)C2)cc1`, for which the AC50 entry is “inactive”.
Same read-out and setting: the value for `O=C(c1ccc(C(F)(F)F)cc1)c1c[nH]c(C(=O)NCCCn2ccnc2)c1` was 0.631 µM (active); that for `Cc1cccc(N2CCN(c3ccc(NC(=O)/C=C(/C(=O)O)c4ccccc4)cc3)CC2)c1` was 4.47 µM (active); that for `CN(C)C(=O)CN(c1ccc2c(c1)OCO2)S(C)(=O)=O` was “inactive”.
Same read-out and setting: the value for `O=S(=O)(/N=C(/Nc1ccc(F)cc1F)c1ccc(Cl)cc1)c1ccccc1` was “inactive”; that for `COc1ccccc1-c1cc(NCc2cccc(C)c2)ncn1` was 3.98 µM (active); that for `CC(C)NC(=O)CSc1nnc(C2CC2)n1-c1ccccc1` was “inactive”.
`Cc1nn(CC(=O)NCCN2CCOCC2)c(C)c1[N+](=O)[O-]`: the AC50 entry was “inactive”.
Regarding `COc1ccc(C[C@@](C)(N)C(=O)O)cc1OC`, the AC50 entry is “inactive”.
On the same count and under the same terms, the value for `O=C(COc1ccc(Br)cc1)Nc1ccc([N+](=O)[O-])cn1` was 2.82 µM (active); that for `Oc1ccc(-c2[nH]ncc2-c2ccc(Cl)cc2)c(O)c1` was 0.251 µM (active); that for `CN(C)C(=O)c1ccc(-c2nccc(NCc3cccnc3)n2)cc1` was “inactive”.
On to `O=C(NCCCCc1ccccc1)C1CC(c2ccccc2[N+](=O)[O-])=NO1` (configuration not stated), for which the concentration at half-maximal activity (AC50) is 7.08 µM (active).
The same measure, in the same setting: then `Cc1ccc(C(C2C(=O)CC(C)(C)CC2=O)C2C(=O)CC(C)(C)CC2=O)s1`, with 11.2 µM (active).
As for `NC1=C2NC=N[C@@H]2N(C/C=C\c2ccccc2)C=N1`, the activity, negative = inhibition was 7.43% [at 11.4 µM] (inactive).
In the case of `O=C(c1csnn1)N1CCC2(CCN(Cc3nccs3)CC2)CC1`, the AC50 entry was “inactive”.
Turning to `COc1cc(S(C)=O)ccc1-c1nc2ncccc2[nH]1` (configuration not stated), the AC50 entry was “inactive”.
For `c1csc(CNc2ncnc3ccc(-c4ccoc4)cc23)c1`, the AC50 was 6.31 µM (active).
Still for that read-out and setting: then `COc1ccc(C(=O)N2CCC3(CC2)CN(c2ccncc2)C3)cc1`, with “inactive”; and `O=C(CCCc1ccccc1)N1CCN(c2ccc([N+](=O)[O-])cc2)CC1`, with 8.91 µM (active).
On the same count and under the same terms, then `O=C(Nc1cccnc1)c1ccc(COc2cc(Cl)ccc2Cl)o1`, with 2.51 µM (active).
The same measure, in the same setting: then `C=CCN1C(=O)CN=C1Nc1ccccc1`, with “inactive”; and `O=C(CSc1c[nH]c2ccccc12)N1CCOCC1`, with 1.58 µM (active); and `COC(=O)c1ccccc1-c1ccc(/C=C2\C(=O)N(c3ccccc3)N=C2c2ccccc2)o1`, with 1.41 µM (active).
Take `CC(=O)NN1C(=O)c2ccc(Oc3ccc([N+](=O)[O-])cc3)cc2C1=O`: the AC50 result was “inactive”.
On to `O=C(C1=C(O)C(=O)N(Cc2ccco2)C1c1ccccc1)c1cccs1` (configuration not stated), for which the AC50 result was “inactive”.
On to `COc1ccc(C(=O)n2c(SC)nc3cc4c(cc32)OCCO4)cc1`, for which the AC50 is 10 µM (active).
Turning to `O=C(Cc1ccccc1)NC1CCN(S(=O)(=O)c2ccc(C(=O)O)cc2)CC1`, the AC50 result was “inactive”.
Still for that read-out and setting: then `CCOc1ccc(C(=O)CN2CCN(S(=O)(=O)c3ccc(F)cc3)CC2)cc1`, with 7.08 µM (active); and `COc1ncc2nc(-c3ccc(F)cc3)c(=O)n(CCc3ccccc3)c2n1`, with “inactive”; and `Cc1ccc(C(C(=O)NC2CCCCC2)N(CC2CCCO2)C(=O)CNC(=O)c2cccs2)cc1` (configuration not stated), with 10 µM (active).
The same measure, in the same setting: the value for `CCOc1ccc(NC(=O)c2ccc(Br)o2)c([N+](=O)[O-])c1` was “inactive”.
On the same count and under the same terms, the value for `Cc1ccc(-n2nnnc2C(=Cc2ccc(N(C)C)cc2)c2nnnn2-c2ccc(C)cc2)cc1` was 1.26 µM (active); that for `CN1CCN(CC(=O)N2c3ccccc3C(=O)Nc3cccnc32)CC1` was “inactive”.
Turning to `CCCCCCCCCCCCCCCCCCc1ccc(C(=O)/C=C\C(=O)O)cc1`, the AC50 entry is “inactive”.
Turning to `CCOC(=O)COc1cc(OCC(=O)OCC)c2c(=O)cc(-c3ccccc3)oc2c1`, the AC50 was 14.1 µM (active).
Consider `C[C@@]12CC(=O)[C@@H]3[C@@H](CCC4=CC(=O)CC[C@]43C)[C@@H]1CC=C2CC(=O)O`, for which the activity, negative = inhibition was 30.4% [at 11.4 µM] (inactive).
On the same count and under the same terms, the value for `CC(C)=CCC/C(C)=C/CO/N=C1/C[C@@H](O)[C@@H](O)[C@@H]2[C@@H]3C(=O)N(Cc4ccc5c(c4)OCO5)C(=O)[C@H]3CC[C@@H]12` was 17.2% [at 11.4 µM] (inactive).
Regarding `N#Cc1cccc(-c2cncnc2NCc2ccccc2)c1`, the AC50 is 7.94 µM (active).
On to `COc1ccc2[nH]cc(CCNc3ncnc4ccc(-c5c(C)noc5C)cc34)c2c1`, for which the AC50 is 3.98 µM (active).
As for `CC(=O)N1CCC2(CC1)CCN(C(=O)Nc1cccc(F)c1)CC2`, the AC50 result is “inactive”.
As to `C#CCN(C)CCCOc1ccc(Cl)cc1Cl`, the AC50 is 5.01 µM (active) and 2.51 µM (active).
Same read-out and setting: then `Cc1nc(N2CCOCC2)nc(N2CCN(c3ccccc3)CC2)c1[N+](=O)[O-]`, with 2.24 µM (active); and `COc1ccc2c(c1)c(CC(=O)O)c(C)n2C(=O)c1ccccc1`, with “inactive”.
The same measure, in the same setting: the value for `COc1ccc(/C=N/Nc2snc(SC)c2C#N)cc1OC` was 5.01 µM (active); that for `CCN1CCN(c2nn3c(=O)c4ccccc4nc3c3ccccc23)CC1` was “inactive”.
Still for that read-out and setting: then `CC(=O)N1CCC2(CCCN(C(c3ccccc3)c3ccccc3)C2)CC1`, with 15.8 µM (active).
On to `CNC(=O)[C@@H]1O[C@@H](n2cnc3c(NCc4cccc(I)c4)ncnc32)[C@H](O)[C@@H]1O`, for which the AC50 result was “inactive”.
As to `Cc1nc2ccccn2c1/C(O)=C1\C(=O)C(=O)N(CCN2CCOCC2)C1c1cccnc1` (configuration not stated), the AC50 entry is “inactive”.
Same read-out and setting: then `Cc1nn(-c2ccc(Cl)cc2)c2sc(C(=O)c3c(N)n(C)c(=O)n(C)c3=O)cc12`, with “inactive”.
As for `COc1ccc2c(c1)OC1=C(C(=O)CCC1)C2C1=C(O)CCCC1=O` (configuration not stated), the AC50 was 15.8 µM (active).
Still for that read-out and setting: then `Cc1ccc(NC(=O)CCSc2nnc3ccccn23)cc1`, with 0.794 µM (active); and `CN(Cc1ccco1)c1nc(-c2ccccc2C(F)(F)F)nc2ccccc12`, with 7.94 µM (active); and `CCCCCC(=O)O[C@H](CC(=O)O)C[N+](C)(C)C`, with “inactive”.
Consider `CC(C)Cn1c(N)c(C(=O)CSc2ccc3c(c2)OCCO3)c(=O)n(C)c1=O`, for which the AC50 is 2.51 µM (active).
As to `O=C(O)[C@H](/C=C\c1ccccc1)c1ccccc1`, the activity, negative = inhibition is -22.1% [at 11.4 µM] (inactive).
Same read-out and setting: the value for `CC1(CC(=O)O)O[C@H]2CCCCC[C@H]2O1` (some centres not stated) (tested in a mixture with another compound) was 1.88% [at 11.4 µM] (inactive).
Consider `CC(C)NC(=O)N1CCC2(CC1)CCN(C(=O)c1ccco1)CC2`, for which the AC50 result was “inactive”.
